The values below come from PubChem BioAssay (Tox21).

Where “and” joins values, the source holds several entries; their conditions need not be identical. Identical values can stand only once. A number with no mark means an inactive call. Results filed as inconclusive are left out. Calls of active or inactive are those of the source. Unless noted, calls come from the whole dose curve; as a rule, active = well fitted curve in the direction sought with a large enough effect in the repeat runs; inconclusive = weak or mixed curves; inactive = no such curve, though single readings can be large; an effect the other way counts as inactive or inconclusive.

Experiment [1] has as its target Luciferin 4-monooxygenase (Photinus pyralis) (UniProt P08659). The experiment in a line: qHTS assay to identify small molecule inhibitors of firefly luciferase (AID 1224835). Note: nearly all actives have a fitted effect of over 25% in size. The method, boiled down:
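Biochemical qHTS: compounds run as interplate titrations against purified firefly enzyme, with D-luciferin and ATP each at its KM concentration. Light output recorded by CCD imaging.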

The nature of experiment [2]: qHTS assay to identify small molecule agonists of the constitutive androstane receptor (CAR) signaling pathway - cell viability counter screen (AID 1224836). Note: nearly all actives have a fitted effect of over 45% in size. Note: potency is the fitted concentration of half-maximal effect. In a few lines: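 Counter screen multiplexed with the CAR reporter readout: HepG2 cells co-transfected with hCAR and the CYP2B6-2.2kb construct receive a 15-concentration compound series and 0.75 uM PK11195 (final), then CellTiter-Fluor fluorescence is read after 23 h.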

A short description of experiment [3]: qHTS assay to identify small molecule antagonists of the constitutive androstane receptor (CAR) signaling pathway - cell viability counter screen (AID 1224837). Note: nearly all actives have a fitted effect of over 45% in size. Note: potency is the fitted concentration of half-maximal effect. In a few lines: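 To flag cytotoxic false antagonists, HepG2 hCAR/CYP2B6-2.2kb cells were treated 23 hr with 15-concentration compound series and 50 nM CITCO at 37 C/5% CO2; CellTiter-Fluor fluorescence was the measured end point.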

Experiment [4] addresses Nuclear receptor subfamily 1 group I member 3 (Homo sapiens) (UniProt Q14994). The experiment can be described thus: qHTS assay to identify small molecule antagonists of the constitutive androstane receptor (CAR) signaling pathway (AID 1224838).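 Note: HepG2 cells stably expressing hCAR with CYP2B6 luciferase reporter stimulated by CITCO; nearly all actives have a fitted effect of over 40% in size.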 In a few lines:
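Human hepatoma HepG2 cells expressing hCAR and a CYP2B6 promoter (2.2 kb) luciferase construct; compound titration (15 points) with 50 nM CITCO final, 24 h at 37 C/5% CO2; luminescence via ONE-Glo after 30 min at room temperature.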

For experiment [5] the target is unchanged. The experiment in a line: qHTS assay to identify small molecule agonists of the constitutive androstane receptor (CAR) signaling pathway (AID 1224839). Note: nearly all actives have a fitted effect of over 15% in size. Note: potency is the fitted concentration of half-maximal effect. The method, boiled down: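 A 15-concentration quantitative screen uses HepG2 cells co-transfected stably with human CAR and CYP2B6-2.2kb reporter. Treatment lasts 24 h with 0.75 uM PK11195 final present; ONE-Glo luminescence is the signal.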

The nature of experiment [6]: qHTS assay to identify small molecule antagonists of the estrogen related receptor signaling pathway with the pleiotropic PPARgamma coactivator (PGC) from Tox21 10K library - cell viability counter screen (AID 1224840; active = well fitted cell-killing curve with a large enough effect in the repeat runs, not every such curve was filed as active; note: nearly all actives have a fitted effect of over 40% in size). In a few lines:
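Seeded PGC/ERR cells (2,000/well, 6 h, 37 C/5% CO2) get compound by pin tool; 17.5 h incubation at 37 C; CellTiter-Fluor added, 30 min, fluorescence measured.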

A short description of experiment [7]: qHTS assay to identify small molecule antagonists of the estrogen related receptor signaling pathway with the pleiotropic PPARgamma coactivator (PGC) from Tox21 10K library (AID 1224841; call rule not given here; note: actives are mostly falling curves and most rising ones were filed inactive; nearly all actives have a fitted effect of over 50% in size; note: potency is the fitted concentration of half-maximal effect). In a few lines: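 Test chemicals dissolved in DMSO were applied to pre-incubated (6 h) PGC/ERR cells at 2,000 cells/well for an 18 h, 37 C treatment; reporter luminescence was then read using One-Glo.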

A short description of experiment [8]: qHTS assay to identify small molecule agonists of the estrogen related receptor signaling pathway with the pleiotropic PPARgamma coactivator (PGC) from Tox21 10K library (AID 1224842). Note: nearly all actives have a fitted effect of over 15% in size. In a few lines: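 PGC/ERR reporter cell line, 2,000 cells per well, incubated 6 h at 37 C before 23 nL compound in DMSO was added. After 18 h at 37 C, One-Glo luminescence read following 30 min at room temperature.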

The target in experiment [9] is Thyrotropin receptor (Homo sapiens) (UniProt P16473). The experiment can be described thus: qHTS assay to identify small molecule agonists of the thyroid stimulating hormone receptor (TSHR) signaling pathway (AID 1224843; calls by dose curve; note: nearly all actives have a fitted effect of over 45% in size; note: potency is the fitted concentration of half-maximal effect). The method, boiled down:
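HEK293/TSHR, 800 cells/well; cpd 30 min RT; add cAMP-d2 + anti-cAMP-cryptate, 1 h RT; fluorescence read on plate reader. 15-pt titration, n=3.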

Experiment [10] in a line: qHTS assay to identify small molecule agonists of the hypoxia (HIF-1) signaling pathway - cell viability counter screen (AID 1224844; calls by dose curve; note: nearly all actives have a fitted effect of over 50% in size; note: potency is the fitted concentration of half-maximal effect). In a few lines: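 HRE-bla ME-180; 0.5% dFBS; cpd 17 h, 37C, 5% CO2; CellTiter-Glo lum., 30 min RT, post-FRET read, same wells.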
Experiment [11] is described as follows: qHTS assay to identify small molecule agonists of H2AX - cell viability counter screen (AID 1224847; calls by dose curve; note: top concentration of the series differs between compounds; nearly all actives have a fitted effect of over 30% in size). The method, boiled down:
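We seed wild-type CHO-K1 cells overnight, treat them for 3 hr at 37C with compounds in 15-concentration series, and quantify remaining viability by CellTiter-Glo luminescence.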

Experiment [12] is described as follows: qHTS assay to identify small molecule antagonists of the estrogen related receptor (ERR) signaling pathway from Tox21 library (AID 1224848). Note: nearly all actives have a fitted effect of over 50% in size. Note: potency is the fitted concentration of half-maximal effect. In a few lines: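 Compounds dissolved in DMSO are pin-transferred onto ERR reporter cells (2,000 per well) that have settled for 6 h at 37 C. Plates then incubate 18 h at 37 C before ONE-Glo luciferase reagent and a luminescence read 30 min later.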

Experiment [13] is described as follows: qHTS assay to identify small molecule agonists of the estrogen related receptor (ERR) signaling pathway from Tox21 library (AID 1224849; calls by dose curve; note: nearly all actives have a fitted effect of over 15% in size). As to conditions: ERR reporter cell line, ONE-Glo luciferase, 18 h. In a few lines:
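Tox21 compounds tested for ERR agonism in an NTP reporter cell line: 18 h treatment at 37 C, then ONE-Glo luminescence.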

The nature of experiment [14]: qHTS RealTime-Glo MT Cell Viability Assay in HepG2 cells - 24 hour (AID 1224867). Note: nearly all actives have a fitted effect of over 50% in size. The method, boiled down: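 qHTS, HepG2, 600 cells/well, RealTime-Glo (NanoLuc + prosubstrate) added with cells; 5 h preincubation; DMSO compound addition; 37 C; luminescence at 0/8/16/24/32/40 h.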
Experiment [15] can be described thus: qHTS RealTime-Glo MT Cell Viability Assay in HEK293 cells - 32 hour (AID 1224868). Note: nearly all actives have a fitted effect of over 50% in size. Note: potency is the fitted concentration of half-maximal effect. In a few lines: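 Assay medium contained NanoLuc luciferase plus cell-permeant prosubstrate, added with HEK293 cells at 600 cells/well. After 5 h at 37 C/5% CO2 compounds were added; plates stayed at 37 C for 40 h with serial luminescence reads.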
Experiment [16] can be described thus: qHTS RealTime-Glo MT Cell Viability Assay in HepG2 cells - 40 hour (AID 1224870). Note: nearly all actives have a fitted effect of over 50% in size. In a few lines: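 HepG2 cells (600/well) mixed with RealTime-Glo MT reagent, settled 5 h at 37 C/5% CO2 before compound addition. Nonlytic NanoLuc luminescence from viable-cell prosubstrate reduction read repeatedly during 40 h treatment at 37 C.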
Experiment [17] can be described thus: A CellTox Green Cytotoxicity Assay to monitor cytotoxicity in HEK293 cells - 40 hour (AID 1224871). Note: nearly all actives have a fitted effect of over 45% in size. In a few lines:
(§1)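 Tox21 screen in HEK293: membrane-impermeant cyanine dye fluoresces on binding dead-cell DNA; compound pinned 5 h post-seeding, plates held at 37 C, signal read repeatedly through 40 h.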

A short description of experiment [18]: qHTS assay to identify small molecule agonists of the hypoxia (HIF-1) signaling pathway (AID 1224846; active = well fitted activation curve with a large enough effect in the signal ratio in the repeat runs, not every such curve was filed as active; the % refers to the signal ratio). The method, boiled down:
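Reporter induction in HRE-bla ME-180 cells is taken as agonism: cells sit 5 hrs after plating, receive compounds or DMSO only, incubate 17 hrs at 37C under 5% CO2, and are loaded with CCF4-AM for beta-lactamase FRET measurement.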

Experiment [19] in a line: qHTS assay to identify small molecule agonists of H2AX (AID 1224845; active = well fitted activation curve with a large enough effect in the signal ratio in the repeat runs, not every such curve was filed as active; the % refers to the signal ratio). The method, boiled down:
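Wild-type CHO-K1 cells, plated overnight, exposed 3hr at 37C to 15 concentrations (0.76% DMSO final). Lysed, then HTRF anti-pH2AX (S139) cryptate and anti-H2AX-d2 antibodies, 24 hr room temperature; 665/620 nm emission read.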

Experiment [20] in a line: A CellTox Green Cytotoxicity Assay to monitor cytotoxicity in HEK293 cells - 0 hour (AID 1224869). Note: nearly all actives have a fitted effect of over 50% in size. The method, boiled down: as §1
% is set by controls: 0 for no effect and ±100 for the full control effect.

Luciferin 4-monooxygenase (Photinus pyralis), sequence (P08659 whole entry, looked up): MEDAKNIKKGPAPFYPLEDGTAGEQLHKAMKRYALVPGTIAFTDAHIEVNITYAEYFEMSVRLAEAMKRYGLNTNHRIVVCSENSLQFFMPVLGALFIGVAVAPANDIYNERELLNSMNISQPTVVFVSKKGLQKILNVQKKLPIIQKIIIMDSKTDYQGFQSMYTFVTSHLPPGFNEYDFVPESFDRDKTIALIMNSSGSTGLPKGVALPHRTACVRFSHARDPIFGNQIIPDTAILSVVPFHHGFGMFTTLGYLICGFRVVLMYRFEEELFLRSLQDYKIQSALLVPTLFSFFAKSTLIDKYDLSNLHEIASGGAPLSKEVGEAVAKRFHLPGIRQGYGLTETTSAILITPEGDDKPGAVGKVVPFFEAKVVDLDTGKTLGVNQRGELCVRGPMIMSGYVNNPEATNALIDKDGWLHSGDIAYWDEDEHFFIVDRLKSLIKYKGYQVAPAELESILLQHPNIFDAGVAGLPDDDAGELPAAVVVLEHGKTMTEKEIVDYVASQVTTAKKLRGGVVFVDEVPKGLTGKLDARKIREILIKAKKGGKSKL
Nuclear receptor subfamily 1 group I member 3 (Homo sapiens), sequence (Q14994 whole entry, looked up): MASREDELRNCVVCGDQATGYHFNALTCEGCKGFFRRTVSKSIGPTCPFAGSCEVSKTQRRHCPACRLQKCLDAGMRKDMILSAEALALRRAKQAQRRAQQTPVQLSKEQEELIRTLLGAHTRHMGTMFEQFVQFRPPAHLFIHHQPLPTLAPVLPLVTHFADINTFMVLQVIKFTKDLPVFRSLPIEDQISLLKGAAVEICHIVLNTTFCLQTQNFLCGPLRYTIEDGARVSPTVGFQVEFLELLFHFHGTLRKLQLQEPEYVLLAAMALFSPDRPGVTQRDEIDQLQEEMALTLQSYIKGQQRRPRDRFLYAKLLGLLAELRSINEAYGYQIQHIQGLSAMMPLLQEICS
Thyrotropin receptor (Homo sapiens), sequence (P16473 whole entry, looked up): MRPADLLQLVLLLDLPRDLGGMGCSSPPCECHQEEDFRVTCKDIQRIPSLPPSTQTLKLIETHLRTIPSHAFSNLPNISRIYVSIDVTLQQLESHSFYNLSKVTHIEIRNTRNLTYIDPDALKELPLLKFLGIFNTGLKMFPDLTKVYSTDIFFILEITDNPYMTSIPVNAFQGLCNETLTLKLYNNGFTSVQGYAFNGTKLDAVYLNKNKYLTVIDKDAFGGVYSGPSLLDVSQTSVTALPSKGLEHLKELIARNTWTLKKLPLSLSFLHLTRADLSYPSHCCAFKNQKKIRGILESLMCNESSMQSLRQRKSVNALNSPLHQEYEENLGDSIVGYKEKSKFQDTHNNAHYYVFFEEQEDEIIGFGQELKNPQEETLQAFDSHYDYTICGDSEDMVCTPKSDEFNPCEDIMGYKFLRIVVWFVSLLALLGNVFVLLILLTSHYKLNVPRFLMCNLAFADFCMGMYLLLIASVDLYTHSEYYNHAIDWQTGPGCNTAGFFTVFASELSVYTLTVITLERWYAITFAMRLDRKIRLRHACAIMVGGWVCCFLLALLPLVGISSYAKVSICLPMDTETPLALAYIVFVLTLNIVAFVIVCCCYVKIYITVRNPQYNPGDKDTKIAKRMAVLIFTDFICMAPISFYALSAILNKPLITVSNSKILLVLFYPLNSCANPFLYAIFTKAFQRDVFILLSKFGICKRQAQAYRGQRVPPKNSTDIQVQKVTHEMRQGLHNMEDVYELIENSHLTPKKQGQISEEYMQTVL

As to `Nc1ncn([C@@H]2O[C@H](CO)[C@@H](O)[C@H]2O)c(=O)n1`, the Potency result in experiment [1], in experiment [4], in experiment [5], in [6], in experiment [8] and in experiment [9] was “inactive” in each case. The Potency entry in experiment [11], in experiment [14], in [15], in experiment [16] and in [17] was “inactive” throughout. For the same compound, the Potency in experiment [2] was 5.96 µM (active); in [3], 4.86 µM (active); in experiment [7] it was 2.73 µM (active) and 7.5 µM (active); in experiment [10] it was 13.8 µM (active); in [12], 864 nM (active) and 1.19 µM (active). For the same compound, the figures for the activity change, positive = activation in experiment [13] (at 42.5 µM (top of the series)) and in experiment [13] (at 92.4 µM (top of the series)) were -50.1% and -55.9%, respectively.
As for `CC1=CC2C3CC(C=C3C)C2C1` (stereo not drawn), the Potency entry in experiment [1], in experiment [2], in [3], in experiment [4], in [5] and in [6] was “inactive” in each case. Also, the Potency entry in experiment [7], in [8], in [9], in experiment [10], in experiment [18] and in experiment [12] was “inactive” throughout. Further, the Potency entry in experiment [14], in [15] and in [16] was “inactive” each time. For the same compound, in experiment [13] (at 92.4 µM (top of the series)), the activity change, positive = activation is 0.676% and -14.6%.
With `C#C[C@]1(O)CC[C@H]2[C@@H]3CCc4cc(OC)ccc4[C@H]3CC[C@@]21C`, the Potency entry in experiment [1], in experiment [2], in experiment [3], in [4], in experiment [6] and in experiment [7] was “inactive” each time. The Potency entry in experiment [10], in [18], in experiment [12], in experiment [14] and in experiment [16] was “inactive” in each case. In addition, the Potency in experiment [5] is 27.3 µM (active) and 23.7 µM (active); in [9], 19.3 µM (active); in [15], 24.5 µM (active) and 19 µM (active). In addition, in [19], the call was inactive. Besides, the activity change, positive = activation was -12.2% in experiment [13] (at 42.5 µM (top of the series)) and -15.3% in [13] (at 92.4 µM (top of the series)).
For the compound `O=C(c1ccccc1)c1ccccc1O`, the Potency entry in experiment [1], in experiment [2], in experiment [3], in experiment [4], in experiment [5] and in experiment [6] was “inactive” in each case. Moreover, the Potency entry in [7], in experiment [8], in [9], in experiment [10], in experiment [18] and in [12] was “inactive” each time. For the same compound, the Potency entry in [14], in experiment [15], in experiment [20] and in [16] was “inactive” each time. Also, the activity change, positive = activation in experiment [13] (at 92.4 µM (top of the series)) is -0.602% and -1.04%.
Turning to `Cc1[nH]c(=O)c(C#N)cc1-c1ccncc1`, the Potency result in experiment [1], in experiment [2], in experiment [3], in [4], in [5] and in experiment [6] was “inactive” throughout. In addition, the Potency entry in [10], in experiment [14], in experiment [15] and in [20] was “inactive” each time. The outcome in experiment [19] was inactive.
On to `Nc1ccc(S(=O)(=O)Nc2cnc3ccccc3n2)cc1`, for which the Potency entry in [1], in experiment [2], in experiment [3], in [4], in experiment [6] and in experiment [9] was “inactive” throughout. For the same compound, the Potency entry in experiment [10], in [11], in experiment [14], in [15], in experiment [20] and in [16] was “inactive” in each case. Also, the Potency entry in [17] was “inactive”. In experiment [19], the result was inactive.
